Sampled rows, rich in hits. Any-hit rate of the full collection: about 3.1%.
Tau fibril ThT – qHTS for Inhibitors of Tau Fibril Formation, Thioflavin T Binding | Microtubule-associated protein tau (Homo sapiens), P10636 | recombinant tau K18 P301L, heparin-induced fibrillization, ThT fluorescence | Potency, µM (top dose mostly 57.4 µM), actives largely listed as inhibitors | 270,000 tested, 2.1% active | AID 1460, 2008; note: nearly all actives have a fitted effect of over 55% in size
Target sequence (P10636 561-689 P618L limits assumed): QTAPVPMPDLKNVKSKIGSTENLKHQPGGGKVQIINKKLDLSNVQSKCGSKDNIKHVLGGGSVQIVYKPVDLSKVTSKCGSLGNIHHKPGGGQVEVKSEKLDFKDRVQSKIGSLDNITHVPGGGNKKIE
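Recombinant human tau K18 fragment […] carrying P301L, 15 uM unlabeled plus 0.24 uM Alexa 594-labeled, was fibrillized with 20 uM heparin in 100 mM sodium acetate pH 7 for 6 hr at 37 C; 30 uM ThT fluorescence read after 1 hr.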
TR SRC2 fluor cs – Total Fluorescence Counterscreen for Inhibitors of the Interaction of Thyroid Hormone Receptor and Steroid Receptor Coregulator 2; Potency, µM (top dose mostly 106 µM); TRb/SRC2 Texas Red total fluorescence interference; 280,000 tested, 0.29% active; active = well fitted curve in either direction with a large enough effect; inconclusive = small, poorly fitted or top-dose-only effect
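Human TRβ ligand-binding domain (0.6 uM) and Texas Red SRC2 peptide (20 nM) in Tris buffer with 1 uM T3 and 5% DMSO were incubated with pinned compound for 5 hr at ambient temperature. Total fluorescence was computed as S + 2P (555/632 nm).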
TRb SRC2 PPI – qHTS for Inhibitors of the Interaction of Thyroid Hormone Receptor and Steroid Receptor Coregulator 2 | 280,000 tested, 0.065% active | AID 1469, 2008 | TRbeta-SRC2 peptide binding, fluorescence polarization; receptor liganded with 1 µM T3 | Potency, µM (series often up to 106 µM), most hits filed as inhibitors; note: nearly all actives have a fitted effect of over 50% in size
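Assay buffer: 20 mM Tris-HCl, 100 mM NaCl, 10% glycerol, 1 mM EDTA, 0.01% NP-40, 1 mM DTT, 1 uM T3, 5% DMSO; TRb LBD 0.6 uM, Texas Red SRC2 20 nM; FP after 5 hr.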
GoLoco inh red – qHTS Assay for Inhibitors of RGS12 GoLoco Motif Activity (Red Fluorophore) | Guanine nucleotide-binding protein G(i) subunit alpha-1 (Homo sapiens), P63096 | Gai1:RGS12 GoLoco peptide FP, rhodamine, 10 min | Potency, µM (doses to about 61.6 µM), actives largely listed as inhibitors | 230,000 tested, 0.44% active | AID 880, 2007; active = well fitted inhibition curve with a large enough effect, not every such curve was filed as active; inactive = no such curve, though single readings can be large or run the other way; note: nearly all actives have a fitted effect of over 30% in size
Target sequence (P63096 whole entry, looked up): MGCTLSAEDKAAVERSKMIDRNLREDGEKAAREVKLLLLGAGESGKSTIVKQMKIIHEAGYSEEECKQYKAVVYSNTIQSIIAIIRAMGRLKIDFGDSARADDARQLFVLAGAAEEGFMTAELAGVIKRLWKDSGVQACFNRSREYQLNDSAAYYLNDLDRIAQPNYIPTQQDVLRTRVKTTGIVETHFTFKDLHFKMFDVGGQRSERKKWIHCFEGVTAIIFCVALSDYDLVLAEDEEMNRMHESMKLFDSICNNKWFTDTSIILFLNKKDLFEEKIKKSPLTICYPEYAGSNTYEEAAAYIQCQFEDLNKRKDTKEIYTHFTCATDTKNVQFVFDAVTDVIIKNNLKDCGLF
Tau fibril FP – qHTS for Inhibitors of Tau Fibril Formation, Fluorescence Polarization | Potency, µM (top dose mostly 57.7 µM), actives largely listed as inhibitors | K18 P301L tau heparin fibrillization, Alexa594 FP, 6 h | 280,000 tested, 0.39% active | Microtubule-associated protein tau (Homo sapiens), P10636; note: nearly all actives have a fitted effect of over 55% in size
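Human K18 P301L fragment (15 uM unlabeled plus 0.24 uM Alexa 594-labeled) in 100 mM sodium acetate pH 7 with compound, aggregation induced by 20 uM heparin for 6 hr at 37 C. ThT (30 uM) added for 1 hr, then Alexa 594 FP read.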
Tau fluor cs – Counterscreen qHTS for Inhibitors of Tau Fibril Formation, Fluorescence Polarization | tau K18 P301L (four-repeat tau fragment) Alexa594 fluorescence, heparin fibrillization | Potency, µM (titrated, usually from 57.7 µM) | 280,000 tested, 0.93% active | AID 1463, 2008; note: nearly all actives have a fitted effect of over 55% in size
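Human K18 P301L tau (15 uM unlabeled plus 0.24 uM Alexa 594-labeled, final) in 100 mM sodium acetate pH 7 was mixed with compound and 20 uM heparin and incubated 6 hr at 37 C.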
Hits are given with their value; n = inactive; u = inconclusive; x = not tested or not shown; [ ] = dose if it differs, or a comment. Unless noted, calls come from the whole dose curve; as a rule, active = well fitted curve in the direction sought with a large enough effect; inconclusive = small, poorly fitted or top-dose-only effect, or another doubt; inactive = no such curve, though single readings can be large; an effect the other way counts as inactive or inconclusive.

SMILES | Tau fibril ThT | TR SRC2 fluor cs | TRb SRC2 PPI | GoLoco inh red | Tau fibril FP | Tau fluor cs
CCc1ccc(NSc2ccccc2[N+](=O)[O-])cc1 | u | n | n | n | n | 14.1µM[quencher]
COc1cc(N2CCOCC2)ccc1C=C(C#N)C#N | n | u | u | n | n | n
CCOC(=O)c1c(C)[nH]c(N=Nc2cccc(OC)c2)c1C | 5.01µM | n | n | n | n | u
Cc1cccc(N(CC(=O)Nc2c(C)n(C)n(-c3ccccc3)c2=O)S(C)(=O)=O)c1C | n | n | n | n | n | n
COc1cccc(C(=O)Nc2ccc(S(=O)(=O)N(Cc3ccccc3)c3ccccc3)cc2)c1 | n | n | n | x | 10µM | u
COC(=O)[C@H]1C[C@@H]1[C@H](NC(=O)c1cnccn1)c1ccccc1 | n | n | n | n | n | n
N#CC1=C(N)SC(N)=C(C#N)C1c1ccnc2ccccc12 | 28µM | n | n | n | u | n
CCOc1cc(C(=O)Nc2ccc3nc(Nc4cccc(Cl)c4)cc(C)c3c2)cc(OCC)c1OCC | u | n | n | x | n | 2.2µM[quencher]
Cn1nc([N+](=O)[O-])c(C(C#N)c2ccccn2)c(Cl)c1=O (stereo not drawn) | 8.9µM | n | n | n | u | 13µM[quencher]
CCC(C)NC(=O)CSc1nc2c(sc3ccccc32)c(=O)n1CCc1ccc(OC)c(OC)c1 (stereo not drawn) | n | n | n | x | n | n
CCOc1ccc(CCNC(=O)CN2CCN(Cc3ccccc3F)C2=O)cc1OCC | n | n | n | n | n | n
CCOC(=O)C1=C(Cc2ccc(OC)cc2)C(=O)c2ccccc2C1=O | 8.91µM | n | n | n | 12.6µM | u
CCOC(=O)c1csc(NC(=O)CSc2nnnn2-c2ccc(OC)c(OC)c2)n1 | n | n | n | n | n | n
Cc1cc(C)c2c(=O)cc(C(=O)Nc3ccc(S(=O)(=O)Nc4onc(C)c4C)cc3)oc2c1 | u | 126µM[quencher] | n | x | n | u
COc1ccc(-c2nc3scc(CCNS(=O)(=O)c4ccc(NC(C)=O)cc4)n3n2)cc1 | n | n | n | x | n | n
NC(=O)c1sc(=S)n2c1[nH]c(=O)c1sccc12 | 11µM | n | n | n | n | n
CCOC(=O)NNC(=O)C1CCC(C)CC1 (stereo not drawn) | n | n | n | n | n | n
Cc1nnc(SCc2ccccc2)c2cc3sccc3n12 | 22.4µM | n | n | x | u | n
Cc1ccc(-c2nc(N)sc2-c2ccccc2)cc1C | u | n | n | n | n | 10µM[quencher]
O=C(NNC(=O)c1cccs1)c1ccc(Cl)c([N+](=O)[O-])c1 | u | n | n | n | n | n
CCCSc1ncc(Cl)c(C(=O)N(Cc2cccc(Cl)c2)C2CCS(=O)(=O)C2)n1 (stereo not drawn) | n | n | n | x | n | n
Cc1ccc(C(=O)Nc2nc3n(n2)C(c2ccccc2)C=C(c2ccccc2)N3)cc1 (stereo not drawn) | n | n | n | x | n | n
CCCC1C2C(=O)N(c3ccc(OC)cc3)C(=O)C2ON1c1ccccc1 (stereo not drawn) | n | n | n | n | n | n
O=C1C2=C(Nc3ccccc3SC2c2ccccc2C(F)(F)F)c2ccccc21 (stereo not drawn) | u | n | n | x | 13µM | u
COc1cc2c(cc1OC)CN(C(=S)Nc1ccc(Cl)cc1)CC2 | n | n | n | n | n | n
SMILES | Tau fibril ThT | TR SRC2 fluor cs | TRb SRC2 PPI | GoLoco inh red | Tau fibril FP | Tau fluor cs
CCOC(=O)C1(C)/C(=N/Nc2ccccc2Cl)C(=O)C(=O)N1c1ccccc1 (stereo not drawn) | 14µM | n | n | n | n | n
O=[N+]([O-])c1ccc(/C([O-])=C(/C(=S)NCc2ccco2)[n+]2ccccc2)cc1 | 25µM | u | n | n | u | n
COc1ccc(C(=O)Nc2ccc(OCC(F)(F)C(F)F)c(C(F)(F)F)c2)cc1OC | n | n | n | n | 22µM | u
COc1cc(N=c2ssnc2Cl)c(OC)cc1Cl | 10µM | n | n | n | u | n
Nc1c2c(nc3ccc(Br)cc13)N(c1ccccc1)CC2 | u | n | n | n | n | 14µM[quencher]
Cc1c(C(=O)O)c(O)cc2c1C(=O)c1c(O)c([C@H]3O[C@H](CO)[C@@H](O)[C@H](O)[C@H]3O)c(O)c(O)c1C2=O | u | n | n | n | n | u
Cc1ccc(C(=O)Nc2ccc(C(=O)/C=C/c3cccs3)cc2)cc1 | u | n | n | n | n | n
Oc1ccccc1-c1nc(NCc2cccnc2)c2ccccc2n1 | n | n | n | n | u | u
COc1ccc(C(=O)Nc2cccc(-c3nc4cccnc4s3)c2C)c(OC)c1 | u | 100µM[quencher] | n | x | n | n
COc1ccc(CNc2nc(-c3ccc(C(=O)N(C)C)cc3)nc3ccccc23)c(OC)c1 | n | n | n | n | n | n
Cc1cc(N2CCCC2=O)ccc1S(=O)(=O)NCCOc1ccccc1 | n | n | n | n | n | n
COc1ccc(NC(=O)c2ccc(NCC3CCCO3)c([N+](=O)[O-])c2)cc1 (stereo not drawn) | 13µM | n | n | n | n | n
Cc1ccc(Nc2n[nH]c(C)c2[N+](=O)[O-])cc1 | u | n | n | n | n | n
CCOc1ccc(NS(=O)(=O)c2ccc3[nH]cc(C(=O)NCCc4ccccc4)c(=O)c3c2)cc1 | n | n | n | x | u | n
O=C(Nc1ccc(N2CCN(c3ccc(O)cc3)CC2)cc1)Oc1ccccc1 | 5µM | n | n | n | n | 7.9µM[quencher]
CN(C1=C(NC(=O)c2ccccc2)C(=O)c2ccccc2C1=O)C1CCS(=O)(=O)C1 (stereo not drawn) | 14µM | n | n | n | u | n
O=C(Nc1cccc(S(=O)(=O)N2CCCCC2)c1)Nc1ccc(Cl)cc1Cl | n | n | n | n | 14µM | u
Cc1cccc2c1NC(=O)/C2=C\C(=O)c1cccs1 | 22.4µM | n | n | n | n | n
O=C(/C=C/c1ccc([N+](=O)[O-])cc1)Nc1ncc([N+](=O)[O-])s1 | 3.55µM | n | n | n | n | u
COC(=O)c1ccccc1NC(=O)c1cnc(Nc2ccc(OC)cc2)c2ccccc12 | u | n | n | x | n | 4.47µM[quencher]
N#C/C(=C/c1ccc(Br)o1)C(N)=O | n | n | n | n | n | n
CC(=O)Oc1ccc2c(c1)C(=O)c1ccccc1CO2 | u | n | n | n | n | n
CCCOc1cccc(C(=O)N(Cc2ccco2)C2CCS(=O)(=O)C2)c1 (stereo not drawn) | n | n | n | n | n | n
COc1cccc(-c2ccc3c(N)c(C(=O)c4ccc(Br)cc4)sc3n2)c1 | 4.5µM | n | n | x | u | 2.5µM[quencher]
Cc1ccc(N=Cc2ccc(N(C)C)cc2)cc1 | n | n | n | n | n | n
CN(C1CCCCC1)S(=O)(=O)c1ccc(S(=O)(=O)N2CCN(C(=O)c3ccccc3F)CC2)cc1 | n | n | n | n | n | n
Oc1ccc(Br)cc1/C=N/Nc1nc(N2CCCCC2)nc(N2CCOCC2)n1 | n | n | n | n | u | u

Screens (PubChem BioAssay)
